Results as given in ChEMBL document CHEMBL3988442, “University of Dundee, Small-Polar-MMV Screening Library” (2021).
About 13,000 (27%) of roughly 48,000 compounds showed an effect of 50% or more. This is one part of the list.

tested on: Wolbachia pipientis; assay: Anti-Wolbachia Cell-Based Screen; assay type: functional; set-up: scale not given: in the data most compounds retested in dose-response had high values; settings: 5 µM

In order of falling “Percent Effect” value:
1. Fc1cccc(CN2CCC(c3noc(-c4ccncc4)n3)CC2)c1F  205.5%
2. Fc1cccc(CN2CCC(c3noc(-c4ccccn4)n3)CC2)c1F  179%
3. Fc1ccccc1CN1CCC(c2noc(-c3ccccn3)n2)CC1  178%
4. Fc1ccc(CN2CCC(c3noc(-c4cnccn4)n3)CC2)cc1F  155.5%
5. Fc1cccc(CN2CCC(c3noc(-c4cnccn4)n3)CC2)c1F  134.1%
6. CNC(=O)c1ccc(C(=O)N2CCCC(n3ccnc3)C2)cn1 (centres undefined)  118%
7. CCc1nccn1CC(=O)Nc1cccc(C(=O)N(C)C)c1  117.3%
8. CNc1ncccc1CN1CCCCC1c1ccnc(N)n1 (centres undefined)  116.5%
9. Nc1ncc(-c2ccc(Cl)cc2)c(C2CCCNC2)n1 (centres undefined)  110.4%
10. CN(C)C(=O)CN1CCC2(COCc3cnc(-c4cccnc4)nc32)C1.O=C(O)C(F)(F)F.O=C(O)C(F)(F)F (centres undefined)  108.5%
11. Nc1ncc(-c2ccc(F)cc2)c(C2CCCNC2)n1 (centres undefined)  107.7%
12. Cc1cccnc1CN1CCCCC1c1ccn2ccnc2n1 (centres undefined)  107.3%
13. CCCc1nnc(NC(=O)NC(C)Cn2cccn2)s1 (centres undefined)  106.7%
14. CC1CCN(C(=O)NCC(=O)N(C)CC(F)(F)F)C1 (centres undefined)  103.3%
15. CC(Cn1cccn1)NC(=O)Nc1ccccn1 (centres undefined)  102.9%
16. CCC(CC)c1nnc(NC(=O)NC(C)Cn2cccn2)s1 (centres undefined)  102.8%
17. CC(C)C1CCN(C(=O)NCC(=O)N(C)CC(F)(F)F)CC1  101.1%
18. CCC(CCN)n1ccc(C(F)(F)F)n1 (centres undefined)  101%
19. CN(C)C(=O)CN1CCC2(COCc3cnc(-c4ccccc4)nc32)C1 (centres undefined)  100.5%
20. CCC(CC#N)n1ccc(C(F)(F)F)n1 (centres undefined)  100.1%
21. Cc1nnc(NC(=O)NC(C)Cn2cccn2)s1 (centres undefined)  98.41%
22. CCc1nccn1CC(=O)Nc1cccc(C(=O)OC)c1  94.76%
23. CN(CC(F)(F)F)C(=O)CNC(=O)N1CCC(N2CCCC2)C1 (centres undefined)  94.48%
24. CC(Cn1cccn1)NC(=O)Nc1nncs1 (centres undefined)  94.45%
25. CNC(=O)c1ccc(C(=O)N2CCCC(n3ccnc3C)C2)cn1 (centres undefined)  94.35%
26. CNc1ncccc1CN1CCCCC1c1cc(C)n2ccnc2n1 (centres undefined)  94%
27. CNc1ncccc1CN1CCC1c1cc(N)nc(C)n1 (centres undefined)  93.93%
28. CC(CC#N)n1ccc(C(F)(F)F)n1 (centres undefined)  86%
29. COc1ccc(-c2cnc(N)nc2C2CCCNC2)cc1.Cl (centres undefined)  80.9%
30. Nc1ncc(-c2ccc(C(F)(F)F)cc2)c(C2CCCNC2)n1 (centres undefined)  52.9%
31. O=C(C1CCCc2[nH]ncc21)N1CCCC2(C1)OCCO2 (centres undefined)  23.68%
32. CCc1cc(NC2CCN(Cc3ccccc3F)CC2)n2nccc2n1  21.54%
33. CC(C)CN1CCc2[nH]cnc2C12CCN(C(=O)c1cnn(C)c1)CC2  18.71%
34. CC(c1nc(C2CC2)no1)N1CCN(Cc2cccc(F)c2F)CC1 (centres undefined)  13.59%
35. COC(C)(C)CC(C)NC(=O)Nc1ccccn1 (centres undefined)  11.35%
36. COc1cccc(CN2CCc3nc(C(N)=O)sc3CC2)c1.O=C(O)C(F)(F)F  8.884%
37. CCn1c(CN(C)C)nnc1C1CCN(Cc2cccc(F)c2F)CC1  8.209%
38. O=S(=O)(NCCn1cc(C2CCCNC2)nn1)c1ccc(Cl)cc1 (centres undefined)  7.811%
39. CCOC1CCN(C(=O)NCCN(C)C(=O)OC(C)(C)C)CC1  7.411%
40. Fc1cccnc1CN1CCCCC1c1ccn2ccnc2n1 (centres undefined)  6.686%
41. Cn1cccc1C(=O)N1CCCN(CCCc2ccccc2)CC1  5.768%
42. Cc1noc(C)c1CC(=O)OCC(=O)N1CCc2sccc2C1  3.916%
43. CC(C)CCC(C)NC(=O)Nc1ccccn1 (centres undefined)  3.296%
44. CC(=O)NC(C(=O)N1CCn2cncc2C1)C(C)C (centres undefined)  3.291%
45. Cc1ccccc1CSc1nc(N)cc(N2CC[C@@H](O)C2)n1  2.755%
46. Cc1cccnc1NC(=O)NC(C)Cn1cccn1 (centres undefined)  2.456%
47. O=S(=O)(CCCn1cncn1)Cc1cccc(F)c1  2.155%
48. Cc1cccnc1CN1CCN(CC(=O)N(C)C)[C@@H]2CS(=O)(=O)C[C@@H]21  1.676%
49. CC(Cn1cccn1)NC(=O)Nc1ccc(N(C)C)nc1 (centres undefined)  1.644%
50. CC(=O)NCCC(=O)NCCCOc1c(C)cccc1C  1.2%
51. CS(=O)(=O)NCCNC(=O)NC1(c2ccc(F)cc2)CCCC1  1.188%
52. Cc1cccc(C)c1OCCNC(=O)C[S+]([O-])C1CCCC1 (centres undefined)  0.9364%
53. O=C(Nc1ccc(-c2csnn2)cc1)N1CCC(N2CCCC2)C1 (centres undefined)  0.9%
54. COC(=O)c1cccc(NC(=O)CN2CCN(S(C)(=O)=O)CC2)c1  0.7545%
55. COCCS(=O)(=O)Nc1ccc(-n2nccc2C(F)(F)F)cc1  0.6513%
56. O=C(c1ccc(-c2cc[nH]n2)cc1)N1CC[C@H](CO)[C@H](O)C1  0.4%
57. Cc1cc(C)c2c(c1)C(NC(=O)CSCc1ccncc1)CCO2 (centres undefined)  0.01106%
58. CN(CC(F)(F)F)C(=O)CNC(=O)Cc1ccccc1O  -0.134%
59. Fc1ccc(CN2CCCC(c3nnc(-c4cnccn4)o3)C2)cc1F (centres undefined)  -0.1636%
60. O=C(CSc1ccc2c(c1)OCCO2)NS(=O)(=O)c1ccccc1Br  -0.599%
61. COC(=O)c1cccc(C(=O)N2CCCCC2CCn2ccnc2C)c1 (centres undefined)  -0.7359%
62. Fc1ccccc1CN1CCC(c2n[nH]c(C3CC3)n2)CC1  -0.8499%
63. O=C1OCCN1c1cccc(CNS(=O)(=O)Cc2ccc(F)cc2)c1  -0.8668%
64. FC(F)(F)c1ccc2[nH]c([C@H]3CCNC3)nc2c1  -0.9457%
65. O=C(CC1CCc2ccccc21)NC1(C(=O)O)CCOCC1 (centres undefined)  -1.321%
66. O=C(NCc1ccoc1)Nc1ccc(CN2CCOC2=O)cc1  -1.544%
67. CC(=O)N(Cc1c(F)cccc1F)C1CCCC1  -1.576%
68. CC(=O)c1cccc(NC(=O)Cn2cnc(-c3ccccc3)cc2=O)c1  -1.653%
69. CC(=O)c1ccccc1NC(=O)CCN1CCSCC1  -1.71%
70. CCOc1ccc(NC(=O)Cc2cc(C)[nH]n2)cc1CO  -2.214%
71. CCN1C(=O)CC(N(C)Cc2nc3ccccc3c(=O)[nH]2)C1=O (centres undefined)  -2.279%
72. CCNc1ncc(C(=O)N(C)CCc2nc3cc(Cl)ccc3[nH]2)cn1  -2.741%
73. CC(Cn1cccn1)NC(=O)NCc1ccccn1 (centres undefined)  -2.779%
74. Cc1ccccc1CN1CCC2(COCc3cnc(N(C)C)nc32)C1.O=C(O)C(F)(F)F (centres undefined)  -3.264%
75. CC(Cn1cccn1)NC(=O)Nc1nnc(C2CC2)s1 (centres undefined)  -3.463%
76. CN(C)c1ncc2c(n1)C1(CCN(Cc3ccccc3F)C1)COC2.O=C(O)C(F)(F)F (centres undefined)  -3.722%
77. CC(Cn1cccn1)NC(=O)Nc1nccs1 (centres undefined)  -3.735%
78. CN(CC(F)(F)F)C(=O)CNC(=O)Cc1cccc(O)c1  -3.923%
79. F[C@@H]1CN(Cc2ccccc2)C[C@@H]1OCc1nc2cnccc2[nH]1  -3.935%
80. Cc1cccc(CS(=O)(=O)CC(=O)N(C)Cc2ccccc2F)c1  -4.083%
81. COc1ccc(NC(=O)NC(C)Cn2cccn2)cn1 (centres undefined)  -4.158%
82. FC(F)(F)c1ccc(-c2c[nH]c([C@@H]3COCCN3)n2)cc1  -4.53%
83. COc1cccc(CN2CCC3(COCc4cnc(N(C)C)nc43)C2)c1.O=C(O)C(F)(F)F (centres undefined)  -4.622%
84. CNc1cc(C2CCCN2Cc2ccccc2OCC(=O)O)ccn1 (centres undefined)  -5.445%
85. CCc1nccn1C1CCCN(C(=O)c2ccc(C(=O)NC)nc2)C1 (centres undefined)  -5.671%
86. Cc1ccc(NC(=O)NC(C)Cn2cccn2)cc1 (centres undefined)  -6.589%
87. CC1CN(C2CCN(Cc3nccn3CC(F)(F)F)CC2)CCO1 (centres undefined)  -6.653%
88. Cc1cnn(CCCNC(=O)N2CCCCC(N3CCCC3)C2)c1 (centres undefined)  -6.749%
89. CC(C)=CCN1CCN(CCCc2ccccc2)[C@H]2CS(=O)(=O)C[C@H]21  -6.821%
90. CN(Cc1ccccc1Cl)C(=O)c1cc(CN2CCC(O)CC2)on1  -7.03%
91. CC(C)=CCN1C[C@H]2CC[C@@H]1CN(CCC(=O)NCc1ccco1)C2  -7.993%
92. Fc1cccc(C2CCCCN2Cc2nc(-c3cnccn3)no2)c1 (centres undefined)  -8.906%
93. O=C(N[C@@H]1CCCNC1)C1(Oc2ccc(Cl)cc2)CCNCC1  -9.041%
94. CCN(Cc1cc(Cl)c(O)c(OC)c1)Cc1nc(COC)no1  -9.296%
95. CN(C)C(=O)c1cccc(NC(=O)CN2CCCCC2C2OCCO2)c1 (centres undefined)  -9.797%
96. CN(CC(F)(F)F)C(=O)CNC(=O)Cc1ccc(O)cc1Cl  -9.929%
97. CC(C)CS(=O)(=O)CC(=O)N(C)Cc1ccc(OC(F)F)cc1  -10.21%
98. Cc1nnc2n1CCN(Cc1c(Cl)ccc3cccnc13)C2  -10.28%
99. Fc1ccc(CN2CCC(c3n[nH]c4nccnc34)CC2)cc1F  -10.9%
100. O=C(Nc1ccc(F)cc1)N1C[C@H]2CC[C@@H]1CN(Cc1cccnc1)C2  -11.36%
101. O=C1CCc2cc(S(=O)(=O)NC(=O)c3ccc4c(c3)CCO4)ccc2N1  -17.2%
102. CN(Cc1nc2ccccc2c(=O)[nH]1)C[C@@H]1CCCN2CCCC[C@H]12  -19.12%
103. CCC1=N[C@@]2(CC[C@@H]3CN(S(=O)(=O)N(C)C)C[C@@H]32)C(=O)N1CC(C)C  -19.59%
104. COc1ccc2c(c1)OCC(Cc1ccc(CN)cn1)C2 (centres undefined)  -20.89%
